Data on 7 molecules can be found in PubChem BioAssay (NCATS).

Inconclusive results are not listed. The source made the active and inactive calls. Unless noted, the call rests on the fitted dose curve; in most records, active means well fitted curve in the direction sought with a large enough effect; inconclusive means small, poorly fitted or top-dose-only effect, or another doubt; inactive means no such curve, though single readings can be large; an effect the other way counts as inactive or inconclusive.

The nature of assay [1]: Quantitative high throughput screen for delayed death inhibitors of the malarial parasite plastid, 96 hour incubation (AID 488745). Further: nearly all actives have a fitted effect of over 70% in size. Further: potency means the concentration at half of the fitted maximal effect. The essentials: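 Decreased firefly luciferase luminescence indicates inhibited growth of reporter-integrated P. falciparum after two generations (96 h, 37 C, 5% CO2). Infected erythrocytes at 0.1% parasitemia, 2% hematocrit, in Albumax-supplemented RPMI 1640.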

Assay [2] is described as follows: Quantitative high throughput screen for delayed death inhibitors of the malarial parasite plastid, 48 hour incubation (AID 488752). Further: nearly all actives have a fitted effect of over 65% in size. Further: potency means the concentration at half of the fitted maximal effect. The essentials: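 One-generation (48 h) growth assay: a decrease in luciferase signal from an integrated reporter in P. falciparum-infected red cells (0.1% parasitemia, 2% hematocrit) after compound exposure at 37 C indicates parasite inhibition.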

The target of assay [3] is Thioredoxin reductase 1, cytoplasmic (Rattus norvegicus) (UniProt O89049). Briefly: qHTS Assay for Substrates of Mammalian Selenoprotein Thioredoxin Reductase 1 (TrxR1) (AID 488772).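 Further: series mostly up to about 57 µM; 0% is about no effect; a drop in NADPH fluorescence below the no-compound background marks a TrxR1 substrate.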 The essentials:
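In this dual-purpose format, potential substrates are identified from the first fluorescence read after selenite addition, not from the 8-minute delta. Rat enzyme is preincubated with NADPH and then with compound at ~22 deg C.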

Assay [4] has the same target. In words: qHTS Assay for Inhibitors of Mammalian Selenoprotein Thioredoxin Reductase 1 (TrxR1) (AID 488773).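 Further: drop in NADPH fluorescence over an 8 min run after selenite addition; series mostly up to about 57 µM; on the % scale 0 is the no-effect control and ±100 the full control effect; nearly all actives have a fitted effect of over 40% in size.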 Particulars: Potency: inhibition. In outline:
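Inhibition is scored from the loss of NADPH fluorescence between first and last reads of an 8-min kinetic run. Selenite (400 uM) was the substrate, added after 15 min compound preincubation at room temperature.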
On the technique in general: qHTS replaces the single test concentration by a dilution series.

For assay [5], the target named is Flap endonuclease 1 (Homo sapiens) (UniProt P39748). Briefly: qHTS Validation Assay for the Inhibitors of Human Flap endonuclease 1 (FEN1) (AID 488816). Further: on the % scale 0 is the no-effect control and ±100 the full control effect. In outline:
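Enzyme reagent 10 nM; cpds pinned; 15 min RT preinc.; substrate 50 nM final; reads t=0 and 15 min; no-enzyme buffer wells as neg. control; normalized data, 4-parameter Hill fit.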

The target of assay [6] is M-phase phosphoprotein 8 (Homo sapiens) (UniProt Q99549). In words: qHTS Validation Assay for Inhibitors for MPP8 Chromodomain Interactions with Methylated Histone Tails (AID 488949).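 Further: 50 nM MPP8 with 50 nM peptide preformed then compounds added for 30 min; AlphaScreen signal from MPP8 chromodomain bound to biotinylated H3K9me3 peptide; top concentration of the series differs between compounds; on the % scale 0 is the no-effect control and ±100 the full control effect; nearly all actives have a fitted effect of over 55% in size.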 The essentials:
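50 nM MPP8 + 50 nM b-H3K9me3 peptide, PBS pH 7.4/0.01% Tween-20, 30 min RT; + cpd 30 min RT; + AlphaScreen donor/Ni-chelate acceptor beads 10 ug/mL final, 30 min dark; luminescence read.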

For assay [7], the target named is Methanococcus maripaludis chaperonin (MmCpn) (UniProt Q6LX38). Briefly: High-Throughput Screening for Modulators of Cytosolic Chaperonin Activity: MmCpn Primary Screen (AID 488978).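 Further: 50 nM MmCpn enzyme hydrolysing 30 µM ATP at 37 °C; 0% is about no effect.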 The essentials:
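Steps: chaperonin 50 nM final; add compound, 5 min RT; start with ATP, 30 uM final; hold 10 min at 37C; add ADP Transcreener HTRF reagent, 5 min; read ex 320, em 590 and 665 nm.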

Assay [8] addresses Transient receptor potential cation channel subfamily V member 1 (Homo sapiens) (UniProt Q8NER1). Briefly: HTS Assay for Compounds that Act as Enhancers of the Vanilloid Receptor 1 (AID 488979). Further: 0% is about no effect. In outline:
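TRPV1 cells loaded with Fluo-8 calcium dye; compound added and Ca2+ signal (ex 480/em 520 nm) followed 3 min, then capsaicin at EC20 added and read 2 more min to detect enhancement.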

For assay [9], the target named is Thyrotropin receptor (Homo sapiens) (UniProt P16473). In words: qHTS Assay for Antagonists of the Thyroid Stimulating Hormone Receptor (AID 488980). Further: series mostly up to about 58 µM; 0% is about no effect. The essentials:
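Readout is cAMP by HTRF competition between cellular cAMP and cAMP-d2 for a cryptate-labelled antibody. Antagonism was assessed in TSHR-transfected HEK293 cells stimulated with 4 nM TSH (EC80, final) in the presence of RO 20-1724.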

Assay [10] addresses D(1A) dopamine receptor (Homo sapiens) (UniProt P21728). In words: HTS Assay for Allosteric Agonists of the Human D1 Dopamine Receptor: Primary Screen for Agonists (AID 488981). Further: 0% is about no effect. The essentials:
(§1)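 Tetracycline-induced HEK293 Trex D1 cells with forced coupling to calcium, loaded with no-wash calcium dye; kinetic fluorescence read 180 s after compound addition for agonism, then a further 180 s after an EC20 dopamine challenge for potentiation.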

Assay [11] shares this target. Briefly: HTS Assay for Allosteric Agonists of the Human D1 Dopamine Receptor: Primary Screen for Potentiators (AID 488982). Further: 0% is about no effect. The essentials: as §1
The nature of assay [12]: Validation screen for small molecules that induce genotoxicity in human embryonic kidney (HEK293T) cells expressing luciferase-tagged ELG1 (AID 493106). Further: 0% is about no effect. In outline: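 ELG1-luciferase reporter readout (ONE-Glo, 30 min, room temperature) after 16 hr compound treatment at 37 °C of HEK293T cells at 2,000 per well. Rising luminescence flags genotoxic stress.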
The target in assay [13] is ATPase family AAA domain-containing protein 5 (Homo sapiens) (UniProt Q96QE3). Briefly: Validation screen for small molecules that inhibit ELG1-dependent DNA repair in human embryonic kidney (HEK293T) cells expressing luciferase-tagged ELG1 (AID 493107).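 Further: series mostly up to about 46 µM; on the % scale 0 is the no-effect control and ±100 the full control effect; inhibitors lower the ELG1-luciferase luminescence signal; nearly all actives have a fitted effect of over 70% in size.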 The essentials:
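Luciferase read-out, ONE-Glo, 30 min at room temperature, follows 16 h co-exposure at 37 C of compound and the DNA-damaging agent 5-fluorouridine. Cells: HEK293T with ELG1-luciferase fusion, 2,000 per well, DMSO as vehicle.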

The target in assay [14] is Thyrotropin-releasing hormone receptor (Homo sapiens) (UniProt P34981). Briefly: qHTS for Small Molecule Agonists and Allosteric Enhancers of Human TRH Receptor: Validation Screen for Agonists (AID 493127;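 active means calcium activation more than 3 SD above the typical response in the agonist read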;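 further: intracellular calcium rise by fluo-8 fluorescence before TRH EC20 addition; 0% is about no effect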). Particulars: TRH receptor agonist cell assay; at 2 µM; stronger effect = higher value. The essentials: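 Compound-evoked intracellular calcium release in fluo-8-loaded TRHR cells, read kinetically on FDSS (Ex 480/Em 530, 1 s/cycle) after 23 nL pintool transfer. Agonist phase preceded 10 nM TRH EC20 addition.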

The nature of assay [15]: Nrf2 qHTS screen for inhibitors: Validation (AID 493153; active means well fitted inhibition curve with a large enough effect in the main read-out, with a control signal flat, not every such curve was filed as active). The following applies: Potency: luciferase luminescence; viability change: measured here: cytotoxicity max response. The essentials:
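Concentration-response on A549 ARE_Fluc reporter cells exposed 18-24 h at 37 C, 5% CO2. Cytotoxicity read first by CellTiter-Fluor fluorescence (Ex 405/Em 525), then Nrf2 inhibition by BugLite luminescence after 15 min.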

Assay [16] in a line: qHTS for Inhibitors of Cell Surface uPA Generation: Validation Assay (AID 493164).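 Further: RAW 264.7 macrophage cells exposed to compound for 18 h; 0% is about no effect.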 The essentials:
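ATP-Lite luminescence read-out: ATP remains high when uPA activity-dependent LF translocation into the cytoplasm is blocked. RAW 264.7 cells, 18 h compound exposure at 37 C; 7-point titration, 2.45 nM to 38.3 uM final.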

Assay [17] addresses Chromobox protein homolog 1 (Homo sapiens) (UniProt P83916). Briefly: qHTS Validation Assay for Inhibitors of HP1-beta Chromodomain Interactions with Methylated Histone Tails (AID 488953).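 Further: loss of AlphaScreen luminescence from HP1-beta binding biotinylated H3K9me3 peptide; series mostly up to about 110 µM; on the % scale 0 is the no-effect control and ±100 the full control effect; nearly all actives have a fitted effect of over 50% in size.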 In outline: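 AlphaScreen proximity signal from streptavidin donor and nickel chelate acceptor beads (final 10 ug/mL) after 30 min dark incubation. Compounds had 30 min at room temperature with preformed complex of 50 nM HP1-beta and 50 nM b-H3(1-18)K9me3 in PBS pH 7.4 with 0.01% Tween-20.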

The target in assay [18] is D(1A) dopamine receptor (Homo sapiens) (UniProt P21728). Briefly: HTS Assay for Allosteric Agonists of the Human D1 Dopamine Receptor: Primary Screen for Antagonists (AID 488983).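 Further: calcium flux response to an EC80 dopamine challenge measured with no-wash dye; on the % scale 0 is the no-effect control and ±100 the full control effect; nearly all actives have a fitted effect of over 65% in size.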 The essentials:
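Calcium-flux read-out in inducible HEK293 T-REx cells expressing D1, dye-loaded 30–90 min at room temperature. Kinetic reads: 180 s after compound (agonist phase), then 180 s after an EC80 dopamine challenge.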

Chain of ATPase family AAA domain-containing protein 5 (Homo sapiens) (Q96QE3 whole entry, looked up, the tested form may be a part): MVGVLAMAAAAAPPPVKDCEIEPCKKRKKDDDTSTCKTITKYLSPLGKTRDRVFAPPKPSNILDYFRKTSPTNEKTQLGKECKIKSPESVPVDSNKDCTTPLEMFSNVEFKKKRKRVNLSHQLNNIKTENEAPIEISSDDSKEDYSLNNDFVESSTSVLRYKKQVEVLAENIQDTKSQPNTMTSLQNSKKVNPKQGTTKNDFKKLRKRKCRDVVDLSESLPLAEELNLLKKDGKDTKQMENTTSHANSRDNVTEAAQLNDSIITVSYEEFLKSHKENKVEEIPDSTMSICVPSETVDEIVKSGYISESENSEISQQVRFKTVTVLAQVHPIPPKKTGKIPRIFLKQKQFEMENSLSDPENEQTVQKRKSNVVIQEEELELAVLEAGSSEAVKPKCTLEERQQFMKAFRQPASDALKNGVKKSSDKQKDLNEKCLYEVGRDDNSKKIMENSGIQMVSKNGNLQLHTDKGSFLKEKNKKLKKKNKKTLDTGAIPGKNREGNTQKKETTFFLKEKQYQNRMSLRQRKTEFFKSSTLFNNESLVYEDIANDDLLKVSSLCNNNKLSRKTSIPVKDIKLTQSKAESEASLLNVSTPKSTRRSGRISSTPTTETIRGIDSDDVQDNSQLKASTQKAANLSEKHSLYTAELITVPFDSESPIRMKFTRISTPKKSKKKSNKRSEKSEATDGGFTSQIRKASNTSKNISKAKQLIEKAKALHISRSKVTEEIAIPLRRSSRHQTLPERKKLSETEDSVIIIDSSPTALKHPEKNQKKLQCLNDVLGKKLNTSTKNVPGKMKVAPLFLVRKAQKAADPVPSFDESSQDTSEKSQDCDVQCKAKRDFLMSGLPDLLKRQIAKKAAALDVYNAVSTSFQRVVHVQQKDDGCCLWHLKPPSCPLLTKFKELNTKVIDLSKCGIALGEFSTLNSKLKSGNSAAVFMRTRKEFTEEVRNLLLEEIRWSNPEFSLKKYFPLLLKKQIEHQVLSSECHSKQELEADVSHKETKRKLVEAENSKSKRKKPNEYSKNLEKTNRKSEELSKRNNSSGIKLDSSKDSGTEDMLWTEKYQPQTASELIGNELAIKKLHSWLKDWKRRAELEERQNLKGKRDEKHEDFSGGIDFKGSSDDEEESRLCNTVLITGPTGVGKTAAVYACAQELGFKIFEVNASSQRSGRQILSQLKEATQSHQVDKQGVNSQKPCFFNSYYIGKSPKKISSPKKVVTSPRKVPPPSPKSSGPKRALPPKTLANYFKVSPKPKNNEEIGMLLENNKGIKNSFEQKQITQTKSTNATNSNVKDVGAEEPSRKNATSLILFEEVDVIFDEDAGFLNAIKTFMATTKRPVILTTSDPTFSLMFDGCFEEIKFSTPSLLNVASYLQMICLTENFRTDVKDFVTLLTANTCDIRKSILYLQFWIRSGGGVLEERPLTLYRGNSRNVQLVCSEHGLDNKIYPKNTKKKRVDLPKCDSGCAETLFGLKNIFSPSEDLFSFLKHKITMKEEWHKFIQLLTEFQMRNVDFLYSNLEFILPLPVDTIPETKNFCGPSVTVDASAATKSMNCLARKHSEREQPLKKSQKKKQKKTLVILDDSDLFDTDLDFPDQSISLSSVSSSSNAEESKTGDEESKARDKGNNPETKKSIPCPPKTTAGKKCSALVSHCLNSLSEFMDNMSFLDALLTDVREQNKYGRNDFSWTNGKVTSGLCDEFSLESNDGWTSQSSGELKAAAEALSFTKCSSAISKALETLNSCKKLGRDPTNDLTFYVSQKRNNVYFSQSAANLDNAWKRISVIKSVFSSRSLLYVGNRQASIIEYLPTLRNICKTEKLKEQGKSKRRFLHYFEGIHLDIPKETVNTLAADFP
Chain of M-phase phosphoprotein 8 (Homo sapiens) (Q99549 whole entry, looked up): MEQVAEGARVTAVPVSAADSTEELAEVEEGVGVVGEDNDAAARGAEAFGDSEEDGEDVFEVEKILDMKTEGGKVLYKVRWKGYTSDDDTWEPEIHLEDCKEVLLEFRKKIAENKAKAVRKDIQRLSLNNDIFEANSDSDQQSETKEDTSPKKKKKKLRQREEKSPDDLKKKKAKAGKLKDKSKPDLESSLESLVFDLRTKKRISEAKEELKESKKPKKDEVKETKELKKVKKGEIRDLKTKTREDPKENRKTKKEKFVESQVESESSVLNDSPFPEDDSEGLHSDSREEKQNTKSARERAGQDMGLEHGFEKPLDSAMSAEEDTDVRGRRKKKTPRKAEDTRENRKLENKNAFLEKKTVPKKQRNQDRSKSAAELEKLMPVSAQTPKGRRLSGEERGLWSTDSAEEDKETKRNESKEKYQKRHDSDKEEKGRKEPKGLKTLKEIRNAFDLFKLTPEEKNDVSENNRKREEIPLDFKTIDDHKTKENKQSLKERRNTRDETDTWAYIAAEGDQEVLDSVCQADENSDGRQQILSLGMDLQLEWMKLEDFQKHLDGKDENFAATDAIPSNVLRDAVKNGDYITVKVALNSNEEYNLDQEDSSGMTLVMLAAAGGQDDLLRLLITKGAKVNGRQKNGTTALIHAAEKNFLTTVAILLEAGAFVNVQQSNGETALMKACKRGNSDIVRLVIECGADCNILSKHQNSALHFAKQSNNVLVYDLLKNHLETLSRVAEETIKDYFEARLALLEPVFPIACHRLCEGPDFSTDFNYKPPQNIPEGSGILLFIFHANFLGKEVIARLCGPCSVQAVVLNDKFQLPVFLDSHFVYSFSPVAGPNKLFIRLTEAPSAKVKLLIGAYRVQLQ
Chain of Flap endonuclease 1 (Homo sapiens) (P39748 whole entry, looked up): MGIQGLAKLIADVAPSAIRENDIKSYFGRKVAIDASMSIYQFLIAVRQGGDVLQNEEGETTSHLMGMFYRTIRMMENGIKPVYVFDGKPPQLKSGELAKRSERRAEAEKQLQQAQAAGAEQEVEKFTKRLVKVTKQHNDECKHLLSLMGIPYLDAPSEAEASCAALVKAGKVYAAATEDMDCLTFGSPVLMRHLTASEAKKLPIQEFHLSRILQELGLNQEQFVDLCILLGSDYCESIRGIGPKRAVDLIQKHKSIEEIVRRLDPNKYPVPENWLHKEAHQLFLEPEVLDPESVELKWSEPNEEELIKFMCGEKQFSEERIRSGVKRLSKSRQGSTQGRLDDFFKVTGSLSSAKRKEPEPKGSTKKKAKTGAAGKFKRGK
Chain of Transient receptor potential cation channel subfamily V member 1 (Homo sapiens) (Q8NER1 whole entry, looked up): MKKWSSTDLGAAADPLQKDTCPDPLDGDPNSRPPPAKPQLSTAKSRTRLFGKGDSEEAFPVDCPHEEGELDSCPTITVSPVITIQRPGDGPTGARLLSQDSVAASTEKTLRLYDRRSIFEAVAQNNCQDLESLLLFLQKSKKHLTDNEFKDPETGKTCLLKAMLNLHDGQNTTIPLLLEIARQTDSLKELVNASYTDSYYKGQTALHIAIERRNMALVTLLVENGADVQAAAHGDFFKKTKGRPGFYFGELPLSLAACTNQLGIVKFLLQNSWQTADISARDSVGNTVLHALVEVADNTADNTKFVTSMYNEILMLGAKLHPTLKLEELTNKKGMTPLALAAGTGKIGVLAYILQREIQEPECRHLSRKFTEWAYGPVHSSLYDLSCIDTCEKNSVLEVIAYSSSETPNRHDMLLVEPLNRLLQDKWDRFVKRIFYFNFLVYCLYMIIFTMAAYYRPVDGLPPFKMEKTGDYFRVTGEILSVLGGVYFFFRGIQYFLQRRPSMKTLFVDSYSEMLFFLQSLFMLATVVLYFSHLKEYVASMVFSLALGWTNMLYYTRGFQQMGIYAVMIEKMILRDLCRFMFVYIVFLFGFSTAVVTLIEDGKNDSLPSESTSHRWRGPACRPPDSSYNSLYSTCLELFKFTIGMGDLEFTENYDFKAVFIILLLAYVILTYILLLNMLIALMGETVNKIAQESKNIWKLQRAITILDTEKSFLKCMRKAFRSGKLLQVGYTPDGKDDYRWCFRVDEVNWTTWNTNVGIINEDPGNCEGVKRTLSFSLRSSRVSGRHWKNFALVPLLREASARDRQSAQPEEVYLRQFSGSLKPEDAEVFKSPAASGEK
Chain of Thioredoxin reductase 1, cytoplasmic (Rattus norvegicus) (O89049 whole entry, looked up): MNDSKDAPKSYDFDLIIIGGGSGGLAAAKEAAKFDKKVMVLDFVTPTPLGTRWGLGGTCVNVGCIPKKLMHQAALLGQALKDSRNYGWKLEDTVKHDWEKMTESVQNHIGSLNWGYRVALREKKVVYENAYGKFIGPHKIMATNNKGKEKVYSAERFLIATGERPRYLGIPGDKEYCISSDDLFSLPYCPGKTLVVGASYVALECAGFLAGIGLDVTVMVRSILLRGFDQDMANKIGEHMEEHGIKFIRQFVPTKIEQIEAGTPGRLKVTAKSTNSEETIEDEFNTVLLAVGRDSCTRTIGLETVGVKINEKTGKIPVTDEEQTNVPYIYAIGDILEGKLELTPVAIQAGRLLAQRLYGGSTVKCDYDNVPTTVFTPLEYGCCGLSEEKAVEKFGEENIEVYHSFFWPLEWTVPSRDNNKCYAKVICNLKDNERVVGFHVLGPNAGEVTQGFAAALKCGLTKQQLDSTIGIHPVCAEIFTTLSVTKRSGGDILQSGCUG
Chain of Methanococcus maripaludis chaperonin (MmCpn) (Q6LX38 1-543): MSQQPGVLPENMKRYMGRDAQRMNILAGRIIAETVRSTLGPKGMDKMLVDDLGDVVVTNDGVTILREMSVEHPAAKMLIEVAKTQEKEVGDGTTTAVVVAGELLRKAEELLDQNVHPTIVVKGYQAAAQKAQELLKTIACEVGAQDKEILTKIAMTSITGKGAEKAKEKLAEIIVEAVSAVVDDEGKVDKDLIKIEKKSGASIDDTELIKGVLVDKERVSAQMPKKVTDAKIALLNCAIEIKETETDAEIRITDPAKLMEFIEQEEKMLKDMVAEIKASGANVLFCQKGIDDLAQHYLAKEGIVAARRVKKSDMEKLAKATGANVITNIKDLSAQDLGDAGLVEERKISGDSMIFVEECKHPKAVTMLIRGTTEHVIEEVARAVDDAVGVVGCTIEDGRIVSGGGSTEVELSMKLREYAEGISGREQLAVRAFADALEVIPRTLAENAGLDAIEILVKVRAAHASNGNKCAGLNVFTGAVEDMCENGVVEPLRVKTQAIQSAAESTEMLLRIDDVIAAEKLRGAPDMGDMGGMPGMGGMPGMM

For `NC(=O)c1ccc(OCC(O)CN2CC=C(c3ccc(F)cc3)CC2)cc1` (stereo not drawn), the Potency result in assay [1], in assay [2], in [4], in [5], in assay [6] and in assay [10] was “inactive” each time. Further, the Potency result in assay [11], in [12], in assay [13] and in assay [15] was “inactive” throughout. Moreover, the call in assay [3], in assay [7], in assay [8], in assay [9] and in assay [16] was inactive. Moreover, the activation in assay [14] was 4.62% (inactive). In addition, in assay [15], the viability change is 16.7%.

For the molecule `NNC(=O)c1ccc(O)cc1`, the Potency entry in [1], in assay [2], in assay [4], in assay [5], in assay [6] and in assay [17] was “inactive” throughout. For the same molecule, the Potency result in [10], in assay [18] and in [13] was “inactive” throughout. Also, the outcome in assay [3], in [7], in [8], in assay [9] and in assay [16] was inactive. Moreover, in assay [14], the activation was 0.375% (inactive).

As for `O=[N+]([O-])c1cc(O)c(O)c([N+](=O)[O-])c1`, the Potency result in assay [1], in assay [2], in [4], in assay [5], in [6] and in [10] was “inactive” throughout. Further, the Potency result in assay [11], in assay [18], in assay [12] and in assay [13] was “inactive” each time. The molecule was called inactive in [3], in [7], in assay [8], in assay [9] and in assay [16]. Further, the activation in assay [14] was -0.438% (inactive).

Take `NC(CCCCCP(=O)(O)O)C(=O)O` (stereo not drawn): the Potency result in assay [1], in [2], in assay [4], in assay [5], in [6] and in [10] was “inactive” throughout. Moreover, the Potency result in assay [11], in assay [18], in assay [13] and in [15] was “inactive” in each case. Moreover, the molecule was called inactive in assay [3], in assay [7], in [8], in assay [9] and in assay [16]. Further, in [14], the activation is 0.312% (inactive). Also, the viability change in assay [15] was found to be 13.6%.

In the case of `C=CCN1C[C@@H](C)N([C@H](c2ccc(C(=O)N(CC)CC)cc2)c2cccc(OC)c2)C[C@@H]1C`, the Potency in assay [1] was 4.65 µM (active); in [2], 5.22 µM (active). The molecule was called inactive in assay [3], in assay [7], in assay [8], in [9] and in assay [16]. Further, the Potency result in [4], in assay [5], in [6], in [10], in assay [18] and in assay [12] was “inactive” in each case. Moreover, the Potency result in assay [13] and in [15] was “inactive” each time. The activation in assay [14] was 2.06% (inactive). The viability change in [15] was 4.14%.

In the case of `NCCc1ccc(S(=O)(=O)F)cc1`, the Potency entry in [1], in [2], in [4], in [5], in assay [6] and in assay [17] was “inactive” in each case. In addition, the Potency entry in assay [10], in assay [11], in [18], in assay [12] and in [15] was “inactive” each time. Further, the molecule was called inactive in assay [3], in assay [7], in [8], in [9] and in [16]. Moreover, the activation in assay [14] is 1.25% (inactive). Further, the viability change in assay [15] was -2.23%.

Consider `NCCCP(=O)(O)O`, for which the Potency entry in assay [1], in assay [2], in assay [4], in assay [5], in [6] and in assay [10] was “inactive” each time. Further, the Potency entry in assay [11], in [18], in assay [12], in assay [13] and in [15] was “inactive” throughout. Further, the outcome in [3], in assay [7], in assay [8], in assay [9] and in assay [16] was inactive. Further, the activation in assay [14] is 0.562% (inactive). Moreover, the viability change in assay [15] was found to be 0.331%.
